# PubChem BioAssay (NCI)
# About 83,000 compounds went through this panel and 20% of them were active in at least one assay; those are over-represented in the sample as a whole.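 Single-concentration screen, 48 h exposure, 96-well plates. Endpoint: percent growth. Below 10 = active.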 Active and inactive are the calls of the source.
# Test system: NCI-H226 lung
# Assay: NCI-60 one-dose screen, 48 h (100 = growth as untreated, 0 = no growth, -100 = all killed)
# Conditions: 10 µM unless noted
# Experimental: Growth inhibition of the NCI-H226 human Non-Small Cell Lung tumor cell line is measured as a screen for anti-cancer activity. Cells are grown in 96 well plates and exposed to the test compound for 48 hours. Compounds are tested at a single concentration, which is 10^-5 M for most compounds. The reported endpoint is percent growth (GI% or GIPRCNT), where numbers from 0 - 100% represent growth inhibition, and numbers from -100% - 0 represent cell death. For example, a value of 40 represents 60% growth inhibition. A value of 0 means no net growth occurred over the course of the experiment. A value of -40 indicates 40% of cells at the beginning of the experiment died by the end of the experiment. A value of -100 means all cells are dead at the end of the experiment.
# NCI-60 Human Tumor Cell Lines Screen was performed using the standard one-dose NCI protocol, which is described in more detail at https://dtp.cancer.gov/discovery_development/nci-60/default.htm.
# Compounds with GIPRCNT values below 10 were considered active. Activity score was based on GIPRCNT using the following formula: […]
# Score is 0 for GIPRCNT values of 100 or above, 50 for GIPRCNT values of 0, and 100 for GIPRCNT values of -100.
row,Structure (SMILES),growth
1,COC(=O)c1c2c(c(C)[n+]([O-])c1C)C(=O)C(NCc1ccc(Cl)cc1)=CC2=O,92.6% (inactive)
2,CC1(C)CC[C@]2(c3nnc(-c4ccncc4)o3)CC[C@H]3C(=CC[C@H]4[C@@]3(C)CC[C@H]3C(C)(C)C(=O)CC[C@]43C)[C@@H]2C1,60.6% (inactive)
3,C=C(C)[C@@H]1CC[C@]2(C(=O)N3CCN(C)CC3)CC[C@]3(C)[C@H](CC[C@@H]4[C@@]5(C)CC(=C/c6ccncc6)/C(=N/O)C(C)(C)[C@@H]5CC[C@]43C)[C@@H]12,88.4% (inactive)
4,COc1ccc(/C=C2\COc3ccc(O)cc3C2=O)c(OC)c1OC,99% (inactive)
5,CCCNC(=O)Oc1ccc(/C(=C(/C)Cc2ccc(OC)cc2)c2ccc(OCCCN(C)C)cc2)cc1,94.7% (inactive)
6,N#Cc1cnc(NCCc2ccncc2)nc1-n1cnc2ccccc21,68.7% (inactive)
7,CC(=O)OC[C@]12CCC(C)(C)C[C@H]1[C@@]1(O)[C@H](O)C[C@@H]3[C@@]4(C)CCCNC(C)(C)[C@@H]4CC[C@@]3(C)[C@]1(C)CC2,102% (inactive)
8,COC1C[C@H](O[C@@H]2C[C@H](O[C@@H]3C[C@H](O[C@@H]4C(=O)c5c(cc6cc(O[C@H]7C[C@@H](O[C@H]8C[C@@H](O)[C@H](O)C(C)O8)[C@H](O)C(C)O7)c(C)c(O)c6c5O)C[C@H]4C(OC)C(=O)[C@@H](O)[C@@H](C)O)OC(C)[C@H]3O)OC(C)[C@@H]2O)OC(C)[C@@H]1O (stereo not given in full),3.22% (active)
9,CCCCCCCCCCCCCCCCCCOc1ccccc1CC(=O)NCC[N+]1(C)CCCC1,70.5% (inactive)
10,N=C(N)c1ccc(-c2ccc(-c3ccc(F)cc3)o2)o1,69.7% (inactive)
11,CCOC(=O)CSc1ncnc2c1c(-c1ccccc1)c(-c1ccccc1)n2-c1ccc(C)cc1,77.8% (inactive)
12,COCCn1cc(-c2nc(-c3cc4cccnc4n3CCOC)cs2)c2cc(OC)ccc21,63.1% (inactive)
13,COc1cc(OC)c2sc(-c3ccc(-n4cncc4-c4ccc(OC)c(OC)c4)cc3)nc2c1,66.7% (inactive)
14,Cc1cccc2c1NC(=O)C2(c1ccc(O)cc1)c1ccc(O)cc1,25.2% (inactive)
15,N#CC1=C(c2ccc(Cl)cc2)Nc2c(c(-c3ccc(Cl)cc3)nn2-c2ccccc2)C12C(=O)Nc1ccc(Cl)cc12 (stereo not given),67% (inactive)
16,CCOC(=O)c1cn2ncnc(Oc3ccc(NC(=O)NC4CCCCC4)c(Cl)c3)c2c1C,92.6% (inactive)
17,COc1cc(-n2cc(-c3cc(O)c(C/C=C(\C)CCC=C(C)C)c(O)c3)nn2)cc2c1O[C@]1(C)CC[C@@H](O)C(C)(C)[C@H]1C2,52.7% (inactive)
18,C#CCOc1ccc2ncnc(Nc3ccc(NC(=O)CCl)cc3)c2c1,47.6% (inactive)
19,O=C(/C=C(/C=C/c1cccc2[nH]ccc12)OB(F)F)/C=C/c1cccc2[nH]ccc12,-54.9% (active)
20,COc1cc(-c2nc(SCC(C)C)nc(Nc3cccc4ccccc34)c2C#N)cc(OC)c1OC,82.5% (inactive)

row,Structure (SMILES),growth
1,CCCc1cc(NC)nc(S(=O)(=O)CC)n1,108% (inactive)
2,COC(C(=O)[C@@H](O)[C@@H](C)O)[C@@H]1Cc2cc3cc(O[C@H]4C[C@@H](O[C@H]5C[C@@H](O)[C@H](O)C(C)O5)[C@H](O)C(C)O4)c(C)c(O)c3c(O)c2C(=O)[C@H]1O[C@H]1C[C@@H](O[C@H]2C[C@@H](O[C@H]3C[C@@H](O)[C@H](OC)C(C)O3)[C@@H](O)C(C)O2)[C@H](O)C(C)O1 (stereo not given in full),7.45% (active)
3,Cc1cc(Cl)ccc1NC(=O)c1cc2ccccc2cc1O,33.5% (inactive)
4,O=C1/C(=C/c2ccc(Cl)cc2)COc2ccc(O)c(O)c21,90.6% (inactive)
5,COC1=CC(c2ccc[nH]2)=N/C1=C\c1[nH]c(C)c(C(=O)OCc2ccccc2)c1C,-25.2% (active)
6,OCCOCCN(Cc1ccccn1)Cc1cc(I)cc(I)c1O,83.1% (inactive)
7,C#Cc1cccc(Nc2ncnc3ccc(-c4cncc(NS(C)(=O)=O)c4)cc23)c1,45% (inactive)
8,CCS/C(Nc1ccccc1)=C(\C#N)C(=O)N/N=C/c1ccc(Cl)cc1Cl,37.7% (inactive)
9,C=CCn1cc(-c2nc3ccccc3s2)c2cc(-c3ccc4c5c(cccc35)C(=O)N(N)C4=O)ccc21,89.8% (inactive)
10,Nc1c(C(=O)Nc2ccncc2)sc2nc3c(cc12)CCCCCC3,80.4% (inactive)
11,COc1ccc2c3c([nH]c2c1)C(=O)c1nc(C)ccc1C3=O,66.1% (inactive)
12,Cn1c(=O)c2[nH]c(N/N=C/c3ccccc3Br)nc2n(C)c1=O,110% (inactive)
13,COc1cc2c(c(OC)c1OC)-c1ccc(OC)c(=O)cc1[C@@H](NC(=O)CCl)CC2,12.5% (inactive)
14,CCNc1cc(-c2cccc(OC(F)(F)F)c2)nc2ccc(N3CCCC3)cc12,37.3% (inactive)
15,Fc1ccc(Nc2nc3nonc3nc2Nc2ccc(I)cc2)cc1,-17.5% (active)
16,O=C1/C(=C/c2ccccc2Br)COc2ccc(O)c(O)c21,86.3% (inactive)
17,CC1=C(Nc2ccc(N3CCN(C)CC3)cc2)C(=O)c2cncnc2C1=O,99% (inactive)
18,COC(=O)c1cc(-c2ccc(OC)cc2)[nH]c1N/N=C/c1c(Cl)cccc1Cl,38.1% (inactive)
19,Cc1cc(Cl)ccc1Nc1nc(C(F)(F)F)ccc1C(=O)N/N=C/c1ccc([N+](=O)[O-])cc1,6.08% (active)
20,C[C@]12C=CC(=O)C=C1CCC1C2[C@@H](O)C[C@@]2(C)C1CC[C@]2(O)C(=O)COC(=O)CCC(=O)O (stereo not given in full),84.6% (inactive)
